The source of these data is PubChem BioAssay AID488969 (Vanderbilt High Throughput Screening Facility, 2010).

The full ranking holds about 110,000 compounds; the median of “z-score” is about -0.1, and the highest 2% start at about 2. The sample as a whole holds a higher share of the highest values than the screen did. Active and inactive are the calls of the source.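 The calls were made as follows: active = z-score in the third read window above 3 or below -3; inactive = the rest.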

The assay deals with Metabotropic glutamate receptor 8 (Rattus norvegicus) (UniProt P70579). Briefly: rat mGluR8 modulators via GIRK flux, primary screen, cell-based, thallium flux, HTS (AID 488969). The conditions noted are these: HEK293 rat mGluR8, GIRK (G protein-gated inwardly rectifying potassium channel) thallium flux, FluoZin2; at 10 µM; stronger effect = higher value.
Chain of Metabotropic glutamate receptor 8 (Rattus norvegicus) (P70579 whole entry, looked up): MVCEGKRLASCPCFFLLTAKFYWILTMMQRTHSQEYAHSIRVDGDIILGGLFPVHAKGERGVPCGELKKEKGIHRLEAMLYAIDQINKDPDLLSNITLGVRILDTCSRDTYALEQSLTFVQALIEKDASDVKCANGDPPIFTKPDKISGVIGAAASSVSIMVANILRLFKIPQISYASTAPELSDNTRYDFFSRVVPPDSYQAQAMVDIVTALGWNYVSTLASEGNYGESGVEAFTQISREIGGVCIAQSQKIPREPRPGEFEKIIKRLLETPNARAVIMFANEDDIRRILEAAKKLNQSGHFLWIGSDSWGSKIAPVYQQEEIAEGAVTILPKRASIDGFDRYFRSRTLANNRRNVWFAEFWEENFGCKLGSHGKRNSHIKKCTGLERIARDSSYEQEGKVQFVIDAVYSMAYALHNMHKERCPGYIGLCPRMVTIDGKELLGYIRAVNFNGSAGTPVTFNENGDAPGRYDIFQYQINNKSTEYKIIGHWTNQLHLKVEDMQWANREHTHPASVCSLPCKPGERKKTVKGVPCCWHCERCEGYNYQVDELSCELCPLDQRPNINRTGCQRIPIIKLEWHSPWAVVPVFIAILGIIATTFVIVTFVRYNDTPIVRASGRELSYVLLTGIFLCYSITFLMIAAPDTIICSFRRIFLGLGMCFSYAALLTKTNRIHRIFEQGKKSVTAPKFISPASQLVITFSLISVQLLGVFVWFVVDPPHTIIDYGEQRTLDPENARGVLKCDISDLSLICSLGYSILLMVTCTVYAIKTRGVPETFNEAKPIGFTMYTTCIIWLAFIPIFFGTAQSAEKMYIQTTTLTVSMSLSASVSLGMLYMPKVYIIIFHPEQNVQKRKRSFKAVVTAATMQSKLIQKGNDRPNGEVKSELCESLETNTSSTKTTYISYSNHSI
The molecule `CC(C)OC12Oc3ccccc3C=C1N1CCC2CC1` (stereo not drawn) showed a z-score of 1.77.

The molecule `CCC(=O)OC1(c2cccc(C)c2)CC(C)N(C)CC1C` (stereo not drawn) showed a z-score of 0.852.

`C1=C(c2c[nH]c3ccccc23)CCNC1` displayed a z-score of 1.29.

Regarding `CCC(COC(=O)NC)NC(=O)Oc1cccc(C)c1` (stereo not drawn), the z-score is -0.336.

Regarding `O=C(Cc1ccccc1)N1CCN(C/C=C/c2ccccc2)CC1`, the z-score is 3.68 (active).

With `O=[N+]([O-])c1ccc(C2[C@H]3C(c4ccccc4)=NC4(CCCCC4)N23)cc1` (stereo partly drawn), the z-score is -0.0546.

Consider `c1cc2c(cc1CCNC1CCCCCC1)OCO2`, for which the z-score was 0.232.

Regarding `CCCCCCCSc1cc(OC)c(CCNC)cc1OC`, the z-score worked out at 2.15.

Turning to `CNC(=O)OCCc1n(C)cc[n+]1C`, the z-score is -0.193.

`CCCCN1C(=O)/C(=C/C=C/c2ccco2)C(=O)NC1=S` returned a z-score of 0.136.

Take `Cc1ccc(OP(=O)(NCc2ccccc2)Oc2ccc(C)cc2)cc1`: the z-score turned out to be -0.00664.

For `O=c1[nH]c(=O)n(C2CCCCCC2)c(O)c1C=NC1CCN(Cc2ccccc2)CC1`, the z-score came to -0.182.

With `N#CC1=C(N)Oc2c(c(=O)oc3ccccc23)C1c1ccncc1` (stereo not drawn), the z-score was -0.0723.

Turning to `c1ccc2c(CCNCc3ccc4c(c3)OCO4)c[nH]c2c1`, the z-score was 2.19.

Regarding `COc1cc2[nH]c(=O)n(-c3cccc(Cl)c3)c(=O)c2cc1OC`, the z-score is -0.0317.

Molecule `Clc1cccc(N2CCNCC2)c1Cl` gave a z-score of 0.654.

`O=C(c1ccccc1F)c1cn(CC(=O)N2CCCCC2)c2ccccc12` registered a z-score of -0.152.

`CN(C)P1(N(C)C)=Nc2c(c(N)nn2C)C(c2ccccc2)=N1` yielded a z-score of 1.2.

With `Clc1ccc2c(c1)C(c1ccccc1Cl)=NCc1nnc(N3CCN(CCSc4ccccc4)CC3)n1-2`, the z-score was -0.487.

`COC(=O)C(O)(c1ccc(N=Cc2ccccc2O)c(C)c1)C(F)(F)F` (stereo not drawn) displayed a z-score of 0.286.

`O=C(COc1ccccc1)N1CCN(C/C=C/c2ccccc2)CC1` came in with a z-score of 0.702.

As to `O=C(c1cc2ccccn2n1)N1CCC2(CC1)OCCO2`, the z-score is 4 (active).

`c1ccc(CCNCc2ccccc2)cc1` showed a z-score of -0.78.

In turn, `CCn1c(P(C)(=O)O)nc2ccccc21` returned a z-score of -0.338.

Molecule `O=C(c1ccccc1F)c1cn(Cc2ccccc2)c2ccccc12` gave a z-score of -0.253.

For the molecule `C/C(=N\Nc1ccccc1)c1c(O)n(C)c(=O)n(C)c1=O`, the z-score was 3.74 (active).

As for `S=C1CN=C(c2ccccc2Cl)c2cc(Cl)ccc2N1`, the z-score is 14.6 (active).

For `COc1ccc(CC2C(=O)NC(=O)N(c3ccccc3)C2=O)c(OC)c1` (stereo not drawn), the z-score is 0.821.

Take `Nc1c(C(=O)OCc2ccccc2)c2nc3ccccc3nc2n1Cc1cccs1`: the z-score was 0.248.

In the case of `CC12CCCCC1=[N+]([O-])CN2O` (stereo not drawn), the z-score came out at 0.377.

In turn, `CCOC(C(=O)OCCC[N+](C)(CC)CC)(c1ccccc1)c1ccccc1` registered a z-score of 0.315.

`Cn1cccc1/C=C1/C(=O)NC(=O)N(Cc2ccccc2)C1=O` gave a z-score of -0.709.

`O=c1c(C=NCCN2CCNCC2)c(O)n(C2CCCCC2)c(=O)n1C1CCCCC1` had a z-score of 2.42.

Regarding `CCN1CCN(c2ncnc3ccc(Br)cc23)CC1`, the z-score came out at 0.327.

The molecule `O=C(CN1C(=O)CN=C(c2ccccc2)c2ccccc21)NCc1ccco1` displayed a z-score of -0.206.

Turning to `Cc1ccccc1C1=NCC(=S)Nc2ccc(Cl)cc21`, the z-score was 4.39 (active).

For `Cc1ccc(N(C)C(=O)Oc2ccc(C(=O)c3ccc(Cl)cc3)cc2)cc1`, the z-score is 0.23.

Take `O=C(O)C1(c2ccc(Cl)cc2)CCC1`: the z-score amounted to -0.279.

For `CCCCCSc1cc(OC)c(CCNC)cc1OC`, the z-score is 0.115.

Molecule `CCCCn1c(O)c(C(C)=NCCCN(C)C)c(=O)[nH]c1=O` gave a z-score of 0.319.

Regarding `Cc1ccc(C)c(C2(O)CC(C)N(C)CC2C)c1` (stereo not drawn), the z-score came to 0.0958.

`CCC(C)N1C(=O)/C(=C\c2ccc(N3CCCCCC3)cc2)C(=O)NC1=S` (stereo not drawn) yielded a z-score of -0.384.

For the molecule `Cn1cccc1CNCCc1ccccc1`, the z-score was 6.88 (active).

On to `O=C(C1CC(c2ccc(Cl)c(Cl)c2)=NO1)N1CCC2(CC1)OCCO2` (stereo not drawn), for which the z-score stood at 0.509.

The molecule `CN1/C(=C\C=Nc2ccccc2)C(C)(C)c2ccccc21` displayed a z-score of -0.319.

As to `CCCCCSc1cc(OC)c(CCN)cc1OC`, the z-score was 1.67.

`OC(c1ccccc1)(c1ccccc1)c1ccncc1` registered a z-score of -0.0666.

`CCCCn1c(O)c(C(CC)=NCc2cc(OC)cc(OC)c2)c(=O)[nH]c1=O` came in with a z-score of -0.703.

Molecule `CCN(c1ccc(C(O)(C(=O)OC)C(F)(F)F)cc1)S(=O)(=O)c1ccc(C)cc1` (stereo not drawn) displayed a z-score of 1.21.

In turn, `CCCCn1c(O)c(C(CC)=Nc2ccc(OC)cc2OC)c(=O)[nH]c1=O` yielded a z-score of -1.4.

For `Cn1cccc1CNCCc1ccc(F)cc1`, the z-score is -0.24.

`CC(C)NC(C)C(=O)C12CC3CC(CC(C3)C1)C2` (stereo not drawn) showed a z-score of 0.115.

On to `CCC(CC)C1C(C#N)=C(N)Oc2c1c(=O)oc1ccccc21` (stereo not drawn), for which the z-score was -0.103.

The molecule `Cn1cc(C(=O)Cc2ccccc2)c2ccccc21` came in with a z-score of 0.166.

The molecule `CCCCn1c(C)c(C(=O)O)c2cc(OC)ccc21` returned a z-score of -0.364.

The molecule `CC(=O)Nc1ccc(OC(=O)c2ccccc2N)cc1` had a z-score of 0.06.

Regarding `N=c1c[n+](CC23CC4CC(CC(C4)C2)C3)[n-]o1`, the z-score was 2.09.

The molecule `COCCCn1c(-c2ccc(OC)cc2)cc(C(=O)NC2CCCCCCC2)c1C` came in with a z-score of -0.648.
